# Measurements from PubChem BioAssay (NCATS).
# Inconclusive results are not listed. A call without a number means that no potency is given here. Active and inactive are the calls of the source. Calls come from the whole dose curve; as a rule, active = well fitted inhibition curve with a large enough effect; inconclusive = small, poorly fitted or top-dose-only effect; inactive = flat fitted curve, though single readings scatter. Starred links: 1 amine or outer side, 2 acyl side, 3 side chain; linkers in the order of their positions; H or OH if unused. Positions of bridges follow the written chain, without caps; N, C: chain ends. Non-standard residues stand in square brackets, D forms with d. Residues, ends and D or L forms follow the SMILES beside them. Chains are numbered I, II in the order given. ξ: configuration not given here. *: point of attachment. Actinocin(9to1) = Cc1c2oc3c(C)ccc(C(=O)[*:1])c3nc-2c(C(=O)[*:2])c(N)c1=O; Octanoyl(6-Me) = CCC(C)CCCCC(=O)*; ξThr(3R) = C[C@@H](O)C(N)C(=O)O; NMeV = CN[CH](C(=O)O)C(C)C; dDab = NCC[C@@H](N)C(=O)O; Dab = NCC[C@H](N)C(=O)O; Sar = CNCC(=O)O
# Test system: MCC-26
# Experiment: qHTS assay to identify novel small-molecules to repurpose for Merkel cell carcinoma treatment (AID 1296009); note: nearly all actives have a fitted effect of over 60% in size
# Details: MCC and control cell lines, CellTiter-Glo viability, 72 h; series mostly up to 46 µM
# From the text: MCC is a rare and aggressive neuroendocrine skin cancer with limited treatment options. Approximately 80% of MCCs have the Merkel cell polyomavirus (MCPyV) DNA integrated into the host genome (virus-positive: VP-MCC) and viral oncogenes drive oncogenesis. The remaining MCCs are virus-negative (VN-MCC) and are caused by UV mutagenesis. To identify novel treatments for VP-MCC and/or VN-MCC we screened three VP-MCC cell lines (WAGA, MKL-1, MKL-2), three VN-MCC cell lines (MCC-13, MCC-26, UISO), and four immortalized, non-transformed control cell lines (HaCaT, HEK293T, CRL7250, NIH-3T3) against ~2,400 compounds in the NCGC Pharmaceutical Collection (NPC) and ~1,900 compounds in the Mechanism Interrogation PlatE (MiPE). Using cell viability as a readout (CellTiter-Glo assay) we found both overlapping and distinct drugs that can be repurposed for the treatment of VP-MCC and VN-MCC.
# A high-throughput screen was conducted in 1536-well white flat bottom plates (Corning) on a Kalypsys robotic system. Cell lines WAGA, MKL-1, MKL-2, MCC-13, MCC-26, UISO, HaCaT, HEK293T, CRL7250, and NIH-3T3 were screened against 2 small molecule annotated drug libraries NPC and MIPE in dose response (8 and 11 pt. respectively) measuring cell viability after 72 hours of incubation. […] A 1,536 pintool (Kalypsys) was used to transfer 23 nL of compound in DMSO to the 1,536-well assay plates. After 72 hr incubation at 37 degree celsius, 2.5 uL of CellTiter-Glo (Promega) was dispensed into each well using a BiorapTR. Plates were incubated at room temperature for 10 min, transferred to a ViewLux (PerkinElmer) and the luminescence was recorded using an exposure time of 2 seconds. Relative luminescence units (RLUs) were normalized to in-plate controls (no cells as a positive (cytotoxicity) control, DMSO as negative control) and the normalized data was processed using NCATS in-house software.
# Potency is the fitted concentration of half-maximal effect.
row,Structure (SMILES),Potency
1,COc1cccc2c1C(=O)c1c(O)c3c(c(O)c1C2=O)C[C@@](O)(C(=O)CO)C[C@@H]3O[C@H]1C[C@H](N)[C@@H](O)[C@H](C)O1,2.35 µM (active)
2,OCCN1C[C@H](O)[C@@H](O)[C@H](O)[C@@H]1CO,inactive
3,CC[C@H]1OC(=O)[C@H](C)[C@@H](O[C@H]2C[C@@](C)(OC)[C@@H](O)[C@H](C)O2)[C@H](C)[C@@H](O[C@@H]2O[C@H](C)C[C@H](N(C)C)[C@@H]2O)[C@](C)(OC)C[C@@H](C)C(=O)[C@H](C)[C@@H](O)[C@]1(C)O,inactive
4,O=C(Nc1cccc(Nc2ncc(Br)c(NCCc3cnc[nH]3)n2)c1)N1CCCC1,11.8 µM (active)
5,FC(F)(F)c1ccc(Nc2nc3ccc(Oc4ccnc(-c5ncc(C(F)(F)F)[nH]5)c4)cc3[nH]2)cc1,inactive
6,CCN(CC)CCNC(=O)c1c(C)[nH]c(C=C2C(=O)Nc3ccc(F)cc32)c1C,38.2 µM (active)
7,CCCc1nc(C(C)(C)O)c(C(=O)O)n1Cc1ccc(-c2ccccc2-c2nn[nH]n2)cc1,inactive
8,CC(=O)SCC(Cc1ccccc1)C(=O)NCC(=O)OCc1ccccc1 (stereo not given),inactive
9,O=C(c1ccc(F)cc1)N1CCC[C@H](c2nc(-c3ccc(F)cc3)no2)C1,inactive
10,Cn1cc(-c2ccc3ncc(Cc4ccc5ncccc5c4)n3n2)cn1,inactive
11,c1ccc(CNc2nc(NCc3ccccc3)c3ccccc3n2)cc1,inactive
12,C=C1CCC2[C@](C)(CO)C(O)CC[C@]2(C)C1CC=C1C(=O)OCC1O (stereo not given in full),inactive
13,C[C@H](NC(=O)C(C#N)=Cc1cccc(Br)n1)c1ccccc1,inactive
14,CC[C@H](CC[C@@H](C)[C@H]1CC[C@H]2[C@@H]3CC=C4C[C@@H](O)CC[C@]4(C)[C@@H]3CC[C@]12C)C(C)C,inactive
15,Cc1cnc(Nc2ccc(N3CCN(C)CC3)cc2)nc1Nc1cccc(S(=O)(=O)NC(C)(C)C)c1,8.33 µM (active)
16,Nc1nc(=O)n([C@H]2CSC(CO)O2)cc1F (stereo not given in full),inactive
17,CCCCOc1ccc(C(=O)Nc2ccc(F)cc2F)cc1,inactive
18,Cc1cnc(Nc2ccc(CN3CCOCC3)cc2)nc1Nc1cccc(S(=O)(=O)NC(C)(C)C)c1,8.33 µM (active)
19,CC(=CC(=O)Nc1ccccc1C(=O)O)c1ccc2ccccc2c1,inactive
20,C[C@H](NC(=O)[C@@H](O)c1cc(F)cc(F)c1)C(=O)N[C@@H]1C(=O)N(C)c2ccccc2-c2ccccc21,inactive

row,Structure (SMILES),Potency
1,O=C(Nc1ccc(Oc2ccnc3[nH]ccc23)c(F)c1)c1cccn(-c2ccc(F)cc2)c1=O,inactive
2,CC(C)c1cc(C(C)C)c(CC(=O)NS(=O)(=O)Oc2c(C(C)C)cccc2C(C)C)c(C(C)C)c1,inactive
3,O=C(C[C@@H]1CC=CCCC(=O)O[C@H](c2ccccc2)CNC1=O)NCc1ccc(Cl)cc1,inactive
4,CCCCCCCCCCCCCCCC(=O)OC[C@@H](NC(=O)C(Cl)Cl)[C@H](O)c1ccc([N+](=O)[O-])cc1,inactive
5,Cn1cc(C[C@@H](N)C(=O)O)c2ccccc21,inactive
6,CCS(=O)(=O)Nc1ccc2[nH]c(O)c(C(=Nc3ccc(CN4CCCCC4)cc3)c3ccccc3)c2c1,1.48 µM (active)
7,CCc1nc(-c2cccc(C)c2)c(-c2ccnc(NC(=O)c3ccccc3)c2)s1,inactive
8,CCn1c(=O)c2c(nc(C=Cc3ccc(OC)c(OC)c3)n2C)n(CC)c1=O,inactive
9,C[C@@]12C[C@@]3(O)O[C@@H](O1)[C@]1(COC(=O)c4ccccc4)[C@@H]3C[C@@]12O[C@@H]1O[C@H](CO)[C@@H](O)[C@H](O)[C@@H]1O,inactive
10,CC(C(C)N1CC(=O)NC(=O)C1)N1CC(=O)NC(=O)C1 (stereo not given),inactive
11,C#CCC(Cc1cnc2nc(N)nc(N)c2n1)c1ccc(C(=O)N[C@@H](CCC(=O)O)C(=O)O)cc1 (stereo not given in full),inactive
12,O=C(NNC(=O)c1ccc(CNS(=O)(=O)c2ccc(F)c(Cl)c2)cc1)c1ccccc1,inactive
13,CCC(C)CCCCC(=O)N[C@@H](CCN)C(=O)NC(C(=O)N[C@H](CCN)C(=O)N[C@@H]1CCNC(=O)C([C@@H](C)O)NC(=O)[C@@H](CCN)NC(=O)[C@@H](CCN)NC(=O)[C@@H](CC(C)C)NC(=O)[C@H](Cc2ccccc2)NC(=O)[C@H](CCN)NC1=O)[C@@H](C)O (stereo partly drawn) ({Octanoyl(6-Me)}-[Dab][ξThr(3R)][dDab][dDab][Dab]F[dL][dDab][dDab][ξThr(3R)]; lactam 4-C),inactive
14,CON=C(C(=O)N[C@@H]1C(=O)N2C(C(=O)O)=C(Cn3ccc(=N)n3CCO)CS[C@H]12)c1csc(N)n1,inactive
15,C#C[C@]1(O)CC[C@@H]2[C@@H]3CCc4cc(O)ccc4[C@H]3CC[C@@]21C,inactive
16,CC(C)C[C@H](NC(=O)[C@@H](NC(=O)c1cccc(-c2ccccc2)n1)[C@@H](C)O)B(O)O,0.148 µM (active)
17,Cc1cc(Nc2ncc3c(n2)N(C)C(=O)N(c2cc(NC(=O)c4cccc(C(F)(F)F)c4)ccc2C)C3)n(C)n1,1.18 µM (active)
18,CC(C)(C)c1nc2c3cc[nH]c(=O)c3c3cc(F)ccc3c2[nH]1,inactive
19,O=C1c2cccc(O)c2C(=O)c2c(O)cc(CO)cc21,inactive
20,"Cc1c2oc3c(C)ccc(C(=O)NC4C(=O)NC(C(C)C)C(=O)N5CCCC5C(=O)N(C)CC(=O)N(C)C(C(C)C)C(=O)OC4C)c3nc-2c(C(=O)NC2C(=O)NC(C(C)C)C(=O)N3CCCC3C(=O)N(C)CC(=O)N(C)C(C(C)C)C(=O)OC2C)c(N)c1=O (stereo not given) (I: TVP[Sar][NMeV] / II: TVP[Sar][NMeV]; ester I:1-I:C, II:1-II:C; linker I:N-II:N via Actinocin(9to1); configuration not given here)",inactive
